The entries come from a sample that favours hits as a whole.
Dicer processing: human Dicer pre-microRNA cleavage inhibition | Q9UPY3 | cat-ELCCA pre-miR-21 Dicer processing, chemiluminescence; stronger effect = higher value | z-score at 25 µM | actives 6% (n = 47,000) | AID 1347074; in the data active = z-score above about 3, passing the limit was not always enough;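 also: plate controls were vehicle for no effect and no enzyme for full effect; higher signal means more uncleaved substrate so more Dicer inhibition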
The depositor's hits bear a star.

SMILES	Dicer processing
N#Cc1c(-c2ccc(Cl)cc2)nc(SCc2ccccc2)[nH]c1=O	1.2
CC(=O)N1CCc2cc(Br)ccc21	-0.48
O=C(O)c1cccc(-c2cccc(C(=O)O)c2)c1	6.2*
Cc1ccc(C(=O)c2cc(O)c(O)c([N+](=O)[O-])c2)cc1	8.4*
Cc1ccc2oc(-c3cc(N)ccc3Cl)nc2c1	2.7
C=CCN1C(=O)C2(/C(=C(/O)c3ccc(F)cc3)C(=O)C(=O)N2CCN2CCOCC2)c2ccccc21 (stereo unspecified)	4.5*
O=C(CC1(O)C(=O)N(Cc2ccccc2)c2ccc(Br)cc21)c1cccnc1 (stereo unspecified)	2.6
CCN(CC)CCn1c(NCc2ccncc2)nc2ccccc21	2.7
CCOCCOC(=O)C1=C(C)NC2=C(C(=O)CC(c3cccs3)C2)C1c1ccc(Cl)cc1 (stereo unspecified)	1.9
Clc1ccc(N2CCN(C3=Cc4ccccc4C3)CC2)cc1Cl	-1.9
CCOC(=O)c1c[nH]c(=S)[nH]c1=O	-0.46
CC(C)OC(=O)CSc1nc2ccccc2[nH]1	-0.48
O=C(NC1CCCCCCCCCCC1)c1ccncc1	-0.24
CCCCn1c(COc2ccc(OC)cc2)nc2ccccc21	1.3
Cc1ccc2oc3c(c(=O)c2c1)C(c1ccccc1F)N(c1ccccn1)C3=O (stereo unspecified)	3.3*
COc1ccc(/C=C2/N=C(C)OC2=O)cc1	-0.48
Nc1cc(Cl)ccc1NC(=O)c1ccccc1N	-3.4
Cc1ccc(C(=O)O)c2c1NC(c1ccc(Cl)cc1)C1CC=CC21 (stereo unspecified)	1.4
O=C(O)c1ccc(N2C(=O)c3cccnc3C2=O)cc1	4.5*
CCOc1ncnc2c1sc1nc(C)cc(C)c12	1.1
COC(=O)c1cc(=O)n2c(n1)sc1cc(OC)ccc12	-0.38
O=C(Nc1nnc(SCc2ccccc2)s1)c1cc2ccccc2c(=O)o1	-1.8
CC(=O)Nc1cccc(-n2nnc(SCc3ccccc3)n2)c1	1.1
Cc1nc(N2CCN(c3ccccn3)CC2)nc2c1C(=O)CC(c1ccc(Cl)cc1)C2 (stereo unspecified)	-0.26
O=C(Nc1cc(Cl)cc(Cl)c1)Nc1cc(-c2cccs2)[nH]n1	-3.4
SMILES	Dicer processing
CCOC(=O)c1c(C)n(-c2ccccc2)c2ccc(OC(C)=O)cc12	1.4
O=C1NC(c2ccc(Cl)cc2)Nc2sc3c(c21)CCCC3 (stereo unspecified)	0.55
CS(=O)(=O)c1ccc2nc(NC(=O)c3cc4ccccc4o3)sc2c1	4.2*
CCOC(=O)c1cc(S(=O)(=O)C(C)C)c(SC)s1	3.8*
Cc1nc(Nc2ncc3c(n2)CC(c2ccccc2)CC3=O)nc2ccccc12 (stereo unspecified)	1.3
COc1ccc(OC)c(NS(=O)(=O)c2ccc(Br)cc2)c1	6.1
CC(C)(C)C(=O)NNC(=O)c1cc2ncc(C(F)(F)F)cc2s1	1
O=c1c2ccccc2c(Br)cn1Nc1ccc(Br)cc1	-1.6
Cc1cc(N2CCN(C(=O)c3ccco3)CC2)c2nncn2n1	2.9
Cc1cc(NS(=O)(=O)c2ccc(Cl)cc2)no1	0.21
CC(C)S(=O)(=O)C/C(N)=N/OC(=O)c1cc(Cl)cc(Cl)c1	5.4*
CN(C)C(=O)c1cc([N+](=O)[O-])cc2c1-c1ccc([N+](=O)[O-])cc1C2=O	-0.96
CN(C(=O)Nc1ccccc1)n1cnc2ccsc2c1=O	5.4*
O=C(c1ccncc1)N1CCN(C(=O)c2cccs2)CC1	-1.4
Cn1c(-c2ccc(Br)cc2)cnc1NCc1cccc(F)c1	2.5
C=CCOC(=O)c1sc(N2C(=O)c3oc4ccccc4c(=O)c3C2c2cccs2)nc1C (stereo unspecified)	-0.85
CNC(=S)NNC(=O)c1cnccc1C(F)(F)F	0.46
O=C(CSCCS(=O)(=O)c1ccccc1)NCc1ccccc1	-0.8
CCOc1ccc(C(C)(C)C)cc1S(=O)(=O)n1c(C)nc2ccccc21	-2.4
CC(C)(C)NC(=O)Cn1ccc(C(F)(F)F)n1	0.08
COc1ccc(Cc2nnc(SCc3ccc(Br)cc3)o2)cc1	1.8
COc1ccc(N2C(=O)CC(NC3CCCC3)C2=O)cc1 (stereo unspecified)	-1
O=C(O)CCC(NC(=O)OCc1ccccc1)C(=O)O (stereo unspecified)	0.24
CSc1ncc(S(=O)(=O)Cc2cccs2)c(N)n1	0.02
O=C1CCC(c2ccccc2)=NN1c1ccc([N+](=O)[O-])cc1	-0.67
SMILES	Dicer processing
CCOC(=O)C(NC(=O)c1cc2ccccc2s1)C(=O)OCC	-0.96
CCc1ccc2nc(Nc3nc(CSc4nnc(C)s4)cc(=O)[nH]3)nc(C)c2c1	3.1*
Cc1cccc(Cl)c1NC(=O)Nc1ccc(NC(=O)c2ccccc2O)cc1	1.3
COc1ccc(-c2csc(Nc3cccnc3)n2)cc1	2.8
Clc1ccc(-c2nc3cc(NCc4cccs4)ccc3o2)cc1	-0.22
N/C(=N\NS(=O)(=O)c1ccccc1C(F)(F)F)c1ccccn1	0.57
CC(CN(C)Cc1ccccc1)OC(=O)C1COc2ccccc2O1 (stereo unspecified)	3.5*
CCCCSC1=C(C#N)C(=O)NCS1	5.7*
O=C(Nc1nc2ccccc2n1CCN1CCOCC1)C1CCCCC1	3
COc1ccc(OC)c(Sc2ccc([N+](=O)[O-])cc2)c1	4.5*
CC(=O)OCC1=C(C(=O)O)N2C(=O)[C@@H](NC(=O)Cc3cccs3)[C@H]2SC1	2.6
COC(=O)c1scc(C)c1N	0.29
O=C(CC(Sc1ccc(Cl)cc1)c1ccc(Cl)cc1)c1ccccc1 (stereo unspecified)	-3.5
CN(C)c1ccc(CC(C#N)c2ccc(N)cc2)cc1 (stereo unspecified)	0.43
CCCc1cc(=O)[nH]c(/N=C(\N)Nc2cc(Cl)cc(Cl)c2)n1	1.7
CCN(CC)CCNc1nc2c(c(=O)n(C)c(=O)n2C)n1Cc1ccc(F)cc1	3.3*
COC(=O)c1cc(Cl)cc(Cl)c1	-0.99
CC1(O)CC(c2ccccc2)SC(c2ccccc2)C1 (stereo unspecified)	0.18
O=C1CC(C(=O)Nc2ccc(F)cc2)SC(=Nc2ccccc2)N1 (stereo unspecified)	1.8
O=C(O)c1ccc(-n2nnnc2SCc2cccc(Br)c2)cc1	4.9*
Clc1ccc(CN2CCCN(c3ncnc4scc(-c5ccccc5)c34)CC2)cc1Cl	-0.88
CCOc1cccc(C(Nc2ccccn2)c2ccc3ccc(C)nc3c2O)c1O (stereo unspecified)	0.08
O=C(Nc1cccnc1Oc1ncnc2cc(Cl)ccc12)c1cccs1	-1.2
C/C(=N\N=C(N)N)c1ccc(Br)cc1	-0.68
Nc1ccccc1Sc1nc(Sc2ccccc2N)c(C(F)(F)F)cc1C(F)(F)F	-4.7
SMILES	Dicer processing
CCOC(=O)c1cnc(Nc2nc(C)c3ccc(C)cc3n2)nc1C	1.7
CCc1sc(C(C)(C)C)cc1NC(=O)c1ccccc1	-1.2
CC1=Nc2cc(Cl)c(Cl)cc2NC(C)(C)C1	7.2*
CCSc1cc(C(F)(F)F)c(C(=O)N(CC)c2ccc(Cl)cc2)cn1	-0.7
O=C(Nc1ccc2c(c1)CCO2)Nc1ccc2c(c1)CCO2	1.1
COc1ccc(-c2nc3n(n2)C(=O)CC(c2cccs2)S3)cc1 (stereo unspecified)	5.6*
Cc1onc(-c2c(Cl)cccc2Cl)c1CSC(=S)N(C)C	6.6*
